# Test results reported in publication PMC5540273 (PLoS ONE, 2017).
# “And” between values parts separate entries of the source, which are not always exact repeats. Equal values may be shown once. Read-outs that look alike come from different tables or passages of the source.
# Experiments:
# TTK = conditions: concentration: 1 μM, replicates: in singlicate; n = 1
# TXK = conditions: n = 1
# [1] = system: TYK2(JH1domain-catalytic); conditions: n = 1
# [2] = system: TYK2(JH2domain-pseudokinase); conditions: n = 1
# TYRO3 = conditions: n = 1
# ULK1 = conditions: concentration: 1 μM, replicates: in singlicate; n = 1
# ULK2 = conditions: n = 1
# ULK3 = conditions: n = 1
# VEGFR2 = system: T1, VEGFR2; conditions: n = 1
# T1 construct: gene KDR
# VPS34 = system: T2, VPS34; conditions: n = 1
# T2 construct: gene PIK3C3
# VRK2 = conditions: concentration: 1 μM, replicates: in singlicate; n = 1
# WEE1 = conditions: n = 1
# WEE2 = conditions: n = 1
# WNK1 = conditions: n = 1
# WNK2 = conditions: n = 1
# WNK3 = conditions: n = 1
# WNK4 = conditions: n = 1
# YANK1 = system: T3, YANK1; conditions: n = 1
# T3 construct: gene STK32A
# YANK2 = system: T4, YANK2; conditions: n = 1
# T4 construct: gene STK32B
# YANK3 = system: T5, YANK3; conditions: n = 1
# T5 construct: gene STK32C
# [3] = concentration: 1 μM, replicates: in singlicate
# [4] = concentration: 1 μM,replicates: in singlicate, 1 µM
# 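Note: KINOMEscan kinase panel screen.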
smiles,measurement,setting,value
Cc1nnc(-c2ccc3occ(-c4ccc(S(C)=O)cc4)c3c2)[nH]1 (stereo not shown),%Inh,TTK,8%
same,%Inh,TXK; [3],0%
same,%Inh,[1]; [3],8%
same,%Inh,[2]; [3],59%
same,%Inh,TYRO3; [3],0%
same,%Inh,ULK1,4%
same,%Inh,ULK2; [3],23%
same,%Inh,ULK3; [3],14%
same,%Inh,VEGFR2; [3],1%
same,%Inh,VPS34; [3],88%
same,%Inh,VRK2,0%
same,%Inh,WEE1; [3],0%
same,%Inh,WEE2; [3],32%
same,%Inh,WNK1; [3],0%
same,%Inh,WNK2; [3],19%
same,%Inh,WNK3; [3],0%
same,%Inh,WNK4; [3],0%
same,%Inh,YANK1; [3],0%
same,%Inh,YANK2; [3],0%
same,%Inh,YANK3; [3],0%
Nc1nc(-c2nccs2)c(-c2ccnc3ccccc23)s1 [GW693542],%Inh,TTK,14%
same,%Inh,TXK; [3],5%
same,%Inh,[1]; [3],0%
same,%Inh,[2]; [3],9%
same,%Inh,TYRO3; [3],18%
same,%Inh,ULK1,8%
same,%Inh,ULK2; [3],0%
same,%Inh,ULK3; [3],0%
same,%Inh,VEGFR2; [3],0%
same,%Inh,VPS34; [3],0%
same,%Inh,VRK2,0%
same,%Inh,WEE1; [3],22%
same,%Inh,WEE2; [3],9%
same,%Inh,WNK1; [3],20%
same,%Inh,WNK2; [3],28%
same,%Inh,WNK3; [3],35%
same,%Inh,WNK4; [3],28%
same,%Inh,YANK1; [3],9%
same,%Inh,YANK2; [3],3%
same,%Inh,YANK3; [3],0%
Cn1ccc2ncnc(Oc3cccc(C(=O)Nc4ccccc4)c3)c21,%Inh,TTK,0%
same,%Inh,TXK; [3],0%
same,%Inh,[1]; [3],0%
same,%Inh,[2]; [3],0%
same,%Inh,TYRO3; [3],0%
same,%Inh,ULK1,0%
same,%Inh,ULK2; [3],6%
same,%Inh,ULK3; [3],9%
same,%Inh,VEGFR2; [3],59%
same,%Inh,VPS34; [3],11%
same,%Inh,VRK2,0%
same,%Inh,WEE1; [3],5%
same,%Inh,WEE2; [3],0%
same,%Inh,WNK1; [3],0%
same,%Inh,WNK2; [3],0%
same,%Inh,WNK3; [3],0%
same,%Inh,WNK4; [3],0%
same,%Inh,YANK1; [3],11%
same,%Inh,YANK2; [3],1%
same,%Inh,YANK3; [3],29%
CCn1c(-c2cccnc2O)nc2cnccc21 [SB-736715],%Inh,TTK,0%
same,%Inh,TXK; [3],0%
same,%Inh,[1]; [3],0%
same,%Inh,[2]; [3],0%
same,%Inh,TYRO3; [3],0%
same,%Inh,ULK1,0%
same,%Inh,ULK2; [3],0%
same,%Inh,ULK3; [3],0%
same,%Inh,VEGFR2; [3],0%
same,%Inh,VPS34; [3],0%
same,%Inh,VRK2,77%
same,%Inh,WEE1; [3],0%
same,%Inh,WEE2; [3],84%
same,%Inh,WNK1; [3],0%
same,%Inh,WNK2; [3],24%
same,%Inh,WNK3; [3],0%
same,%Inh,WNK4; [3],0%
same,%Inh,YANK1; [3],0%
same,%Inh,YANK2; [3],0%
same,%Inh,YANK3; [3],0%
CSc1nn2c(=O)cc(N3CCOCC3)nc2n1Cc1cccc(C(F)(F)F)c1C [GSK2363608],%Inh,TTK,0%
same,%Inh,TXK; [4],10% and 0%
same,%Inh,[1]; [4],51% and 72%
same,%Inh,[2]; [4],16% and 8%
same,%Inh,TYRO3; [4],0% and 18%
same,%Inh,ULK1,15%
same,%Inh,ULK2; [4],5% and 0%
same,%Inh,ULK3; [4],15% and 0%
same,%Inh,VEGFR2; [4],8% and 0%
same,%Inh,VPS34; [4],94.7% and 96.7%
same,%Inh,VRK2,0%
same,%Inh,WEE1; [4],15% and 11%
same,%Inh,WEE2; [4],9% and 10%
same,%Inh,WNK1; [4],13% and 7%
same,%Inh,WNK2; [4],14% and 22%
same,%Inh,WNK3; [4],24% and 10%
same,%Inh,WNK4; [4],1% and 4%
same,%Inh,YANK1; [4],0% and 3%
same,%Inh,YANK2; [4],8% and 0%
same,%Inh,YANK3; [4],0% and 68%
CS(=O)(=O)c1ccc(-c2c(-c3ncn[nH]3)sc(N3CCOCC3)c2C#N)cc1,%Inh,TTK,21%
same,%Inh,TXK; [3],0%
same,%Inh,[1]; [3],0%
same,%Inh,[2]; [3],0%
same,%Inh,TYRO3; [3],0%
same,%Inh,ULK1,3%
same,%Inh,ULK2; [3],36%
same,%Inh,ULK3; [3],7%
same,%Inh,VEGFR2; [3],8%
same,%Inh,VPS34; [3],86%
same,%Inh,VRK2,0%
same,%Inh,WEE1; [3],0%
same,%Inh,WEE2; [3],10%
same,%Inh,WNK1; [3],0%
same,%Inh,WNK2; [3],11%
same,%Inh,WNK3; [3],0%
same,%Inh,WNK4; [3],0%
same,%Inh,YANK1; [3],27%
same,%Inh,YANK2; [3],0%
same,%Inh,YANK3; [3],16%
Cc1cccc(-c2nc(Nc3ccc4[nH]ncc4c3)c3ccccc3n2)n1 [GW857175],%Inh,TTK,3%
same,%Inh,TXK; [3],0%
same,%Inh,[1]; [3],11%
same,%Inh,[2]; [3],36%
same,%Inh,TYRO3; [3],0%
same,%Inh,ULK1,12%
same,%Inh,ULK2; [3],8%
same,%Inh,ULK3; [3],18%
same,%Inh,VEGFR2; [3],23%
same,%Inh,VPS34; [3],0%
same,%Inh,VRK2,0%
same,%Inh,WEE1; [3],4%
same,%Inh,WEE2; [3],0%
same,%Inh,WNK1; [3],0%
same,%Inh,WNK2; [3],51%
same,%Inh,WNK3; [3],40%
same,%Inh,WNK4; [3],50%
same,%Inh,YANK1; [3],17%
same,%Inh,YANK2; [3],0%
same,%Inh,YANK3; [3],59%
COC(=O)c1c(-c2ccccc2)c2cc(C(=O)O)ccc2c(=O)n1Cc1ccccc1,%Inh,TTK,4%
same,%Inh,TXK; [3],0%
same,%Inh,[1]; [3],0%
same,%Inh,[2]; [3],4%
same,%Inh,TYRO3; [3],7%
same,%Inh,ULK1,0%
same,%Inh,ULK2; [3],0%
same,%Inh,ULK3; [3],0%
same,%Inh,VEGFR2; [3],0%
same,%Inh,VPS34; [3],9%
same,%Inh,VRK2,0%
same,%Inh,WEE1; [3],0%
same,%Inh,WEE2; [3],0%
same,%Inh,WNK1; [3],0%
same,%Inh,WNK2; [3],0%
same,%Inh,WNK3; [3],0%
same,%Inh,WNK4; [3],3%
same,%Inh,YANK1; [3],0%
same,%Inh,YANK2; [3],3%
same,%Inh,YANK3; [3],2%
Fc1cccc(COc2nnc(-c3ccc4c(c3)CCO4)o2)c1,%Inh,TTK,14%
same,%Inh,TXK; [3],0%
same,%Inh,[1]; [3],3%
same,%Inh,[2]; [3],6%
same,%Inh,TYRO3; [3],0%
same,%Inh,ULK1,0%
same,%Inh,ULK2; [3],14%
same,%Inh,ULK3; [3],0%
same,%Inh,VEGFR2; [3],25%
same,%Inh,VPS34; [3],17%
same,%Inh,VRK2,0%
same,%Inh,WEE1; [3],0%
same,%Inh,WEE2; [3],19%
same,%Inh,WNK1; [3],0%
same,%Inh,WNK2; [3],0%
same,%Inh,WNK3; [3],0%
same,%Inh,WNK4; [3],0%
same,%Inh,YANK1; [3],0%
same,%Inh,YANK2; [3],0%
same,%Inh,YANK3; [3],19%
COc1ccccc1CNC(=O)c1cc(C(=O)c2ccccc2C)c[nH]1 [GSK364507],%Inh,TTK,0%
same,%Inh,TXK; [3],27%
same,%Inh,[1]; [3],5%
same,%Inh,[2]; [3],21%
same,%Inh,TYRO3; [3],15%
same,%Inh,ULK1,4%
same,%Inh,ULK2; [3],0%
same,%Inh,ULK3; [3],9%
same,%Inh,VEGFR2; [3],0%
same,%Inh,VPS34; [3],1%
same,%Inh,VRK2,0%
same,%Inh,WEE1; [3],9%
same,%Inh,WEE2; [3],12%
same,%Inh,WNK1; [3],10%
same,%Inh,WNK2; [3],12%
same,%Inh,WNK3; [3],25%
same,%Inh,WNK4; [3],32%
same,%Inh,YANK1; [3],10%
same,%Inh,YANK2; [3],0%
same,%Inh,YANK3; [3],23%
COc1cc2nccc(Nc3ccc(NC(=O)c4ccc(C)cc4)c(O)c3)c2cc1OC.Cl [GW440132],%Inh,TTK,0%
same,%Inh,TXK; [3],10%
same,%Inh,[1]; [3],0%
same,%Inh,[2]; [3],1%
same,%Inh,TYRO3; [3],0%
same,%Inh,ULK1,21%
same,%Inh,ULK2; [3],0%
same,%Inh,ULK3; [3],7%
same,%Inh,VEGFR2; [3],0%
same,%Inh,VPS34; [3],14%
same,%Inh,VRK2,0%
same,%Inh,WEE1; [3],2%
same,%Inh,WEE2; [3],11%
same,%Inh,WNK1; [3],7%
same,%Inh,WNK2; [3],14%
same,%Inh,WNK3; [3],14%
same,%Inh,WNK4; [3],0%
same,%Inh,YANK1; [3],11%
same,%Inh,YANK2; [3],0%
same,%Inh,YANK3; [3],16%
CC(C)(C)c1ccc(C(=O)Nc2cn3cc(Cl)ccc3n2)cc1,%Inh,TTK,0%
same,%Inh,TXK; [3],0%
same,%Inh,[1]; [3],0%
same,%Inh,[2]; [3],0%
same,%Inh,TYRO3; [3],9%
same,%Inh,ULK1,0%
same,%Inh,ULK2; [3],0%
same,%Inh,ULK3; [3],10%
same,%Inh,VEGFR2; [3],12%
same,%Inh,VPS34; [3],13%
same,%Inh,VRK2,0%
same,%Inh,WEE1; [3],0%
same,%Inh,WEE2; [3],0%
same,%Inh,WNK1; [3],0%
same,%Inh,WNK2; [3],0%
same,%Inh,WNK3; [3],0%
same,%Inh,WNK4; [3],0%
same,%Inh,YANK1; [3],0%
same,%Inh,YANK2; [3],0%
same,%Inh,YANK3; [3],3%
CCn1c(-c2ccccn2)nc2cnccc21 [SB-736398],%Inh,TTK,0%
same,%Inh,TXK; [3],10%
same,%Inh,[1]; [3],21%
same,%Inh,[2]; [3],45%
same,%Inh,TYRO3; [3],0%
same,%Inh,ULK1,8%
same,%Inh,ULK2; [3],0%
same,%Inh,ULK3; [3],0%
same,%Inh,VEGFR2; [3],0%
same,%Inh,VPS34; [3],4%
same,%Inh,VRK2,26%
same,%Inh,WEE1; [3],0%
same,%Inh,WEE2; [3],0%
same,%Inh,WNK1; [3],0%
same,%Inh,WNK2; [3],3%
same,%Inh,WNK3; [3],37%
same,%Inh,WNK4; [3],36%
same,%Inh,YANK1; [3],0%
same,%Inh,YANK2; [3],0%
same,%Inh,YANK3; [3],32%
O=C(Nc1n[nH]c2nc(-c3nccs3)c(Br)cc12)C1CCCC1 [SB-742609],%Inh,TTK,13%
same,%Inh,TXK; [3],27%
same,%Inh,[1]; [3],18%
same,%Inh,[2]; [3],31%
same,%Inh,TYRO3; [3],0%
same,%Inh,ULK1,5%
same,%Inh,ULK2; [3],0%
same,%Inh,ULK3; [3],18%
same,%Inh,VEGFR2; [3],0%
same,%Inh,VPS34; [3],0%
same,%Inh,VRK2,34%
same,%Inh,WEE1; [3],0%
same,%Inh,WEE2; [3],1%
same,%Inh,WNK1; [3],10%
same,%Inh,WNK2; [3],0%
same,%Inh,WNK3; [3],19%
same,%Inh,WNK4; [3],0%
same,%Inh,YANK1; [3],4%
same,%Inh,YANK2; [3],0%
same,%Inh,YANK3; [3],28%
